These results are taken from PubChem BioAssay.

Each structure is given as a SMILES string. Calls of active or inactive are those of the source. Unless noted, no stated cut-off is given here; in the data, active means inhibition above about 30%; inactive means the rest.

A word on the inhibition: it is the change of the read-out against control, counted positive when it falls.

In the first assay the target is Nuclear receptor coactivator 3 (Homo sapiens) (UniProt Q9Y6Q9). The assay can be described thus: NCOA3 GAL4-fusion reporter inhibition – cell-based, luminescence, quadruplicate, confirmation (AID 588792;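 active means mean inhibition over 43.08%, the solvent-only control mean plus 3 SD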;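 further: 0% = DMSO treated cells and 100% = gossypol at 36 µM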). The conditions noted are these: HEK293 GAL4-SRC3 luciferase reporter, at 3.6 µM, active compounds read high. (In general: In a reporter assay the amount or activity of a reporter protein is the signal.)
Nuclear receptor coactivator 3 (Homo sapiens), sequence (Q9Y6Q9 whole entry, looked up, the tested form may be a part): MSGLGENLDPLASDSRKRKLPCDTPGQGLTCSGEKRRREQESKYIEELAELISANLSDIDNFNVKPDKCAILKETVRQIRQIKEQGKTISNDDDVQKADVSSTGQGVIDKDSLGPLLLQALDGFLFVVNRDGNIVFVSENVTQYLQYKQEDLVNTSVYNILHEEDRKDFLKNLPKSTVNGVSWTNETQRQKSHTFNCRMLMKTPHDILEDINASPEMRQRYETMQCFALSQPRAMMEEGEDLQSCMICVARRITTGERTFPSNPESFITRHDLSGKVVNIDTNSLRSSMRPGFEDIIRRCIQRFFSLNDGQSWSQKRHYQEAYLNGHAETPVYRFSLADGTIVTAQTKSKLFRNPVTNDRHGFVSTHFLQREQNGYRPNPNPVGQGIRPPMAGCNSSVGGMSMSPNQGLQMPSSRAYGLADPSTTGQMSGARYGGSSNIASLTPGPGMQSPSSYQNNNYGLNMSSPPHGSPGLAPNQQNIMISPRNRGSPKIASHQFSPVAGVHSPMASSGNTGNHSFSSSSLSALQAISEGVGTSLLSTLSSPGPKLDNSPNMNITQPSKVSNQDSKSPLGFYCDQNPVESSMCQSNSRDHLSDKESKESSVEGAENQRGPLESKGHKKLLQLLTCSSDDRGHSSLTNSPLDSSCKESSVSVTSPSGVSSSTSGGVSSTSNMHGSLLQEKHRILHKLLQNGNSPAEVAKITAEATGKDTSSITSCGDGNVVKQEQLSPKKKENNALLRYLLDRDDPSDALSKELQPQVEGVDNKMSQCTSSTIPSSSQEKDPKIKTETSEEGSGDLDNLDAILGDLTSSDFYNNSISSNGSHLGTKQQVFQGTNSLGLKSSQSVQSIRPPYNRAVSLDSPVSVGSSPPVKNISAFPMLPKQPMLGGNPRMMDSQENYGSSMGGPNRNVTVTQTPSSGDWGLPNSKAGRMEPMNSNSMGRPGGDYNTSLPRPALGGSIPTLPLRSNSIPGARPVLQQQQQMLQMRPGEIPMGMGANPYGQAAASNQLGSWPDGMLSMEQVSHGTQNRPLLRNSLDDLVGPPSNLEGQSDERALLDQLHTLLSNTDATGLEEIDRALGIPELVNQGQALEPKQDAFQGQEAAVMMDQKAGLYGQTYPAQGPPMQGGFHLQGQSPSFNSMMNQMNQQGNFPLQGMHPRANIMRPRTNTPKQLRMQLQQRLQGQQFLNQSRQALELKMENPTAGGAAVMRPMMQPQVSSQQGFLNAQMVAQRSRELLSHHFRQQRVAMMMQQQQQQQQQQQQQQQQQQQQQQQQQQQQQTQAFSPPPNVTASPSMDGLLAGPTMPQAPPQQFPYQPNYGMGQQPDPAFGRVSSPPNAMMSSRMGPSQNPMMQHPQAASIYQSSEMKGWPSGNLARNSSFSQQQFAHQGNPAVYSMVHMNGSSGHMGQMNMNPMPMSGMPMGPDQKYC
As for `NC(=O)c1sc2nc3c(c(-c4ccco4)c2c1N)CCC3`, the inhibition is 53.9% (active).
Still for that read-out and setting: in the case of `COc1ccc2c(c1OC)C(=O)N1c3ccccc3C(=O)N(c3ccccc3)C21` (stereo not given) it was 17.1% (inactive); in that of `CCOc1ccc(-n2c(C)c(C(C)=O)c3cc(O)ccc32)cc1`, 59.7% (active).
Take `CC[n+]1ccccc1/C=C/c1ccc(N(C)C)cc1`: the inhibition is 15.6% (inactive).
Take `CC1CCN(c2nc3ccc(C(=O)O)cc3s2)CC1`: the inhibition was 10.7% (inactive).
On to `O=C(C1CCC(CNS(=O)(=O)c2cccs2)CC1)N1CCN(c2ccc(Cl)cc2)CC1` (stereo not given), for which the inhibition is 13.8% (inactive).
On the same count and under the same terms, with `Cc1c2ccncc2cc2c1[nH]c1ccccc12` the figure was 48.7% (active); with `CC1CCN(Cc2c(C(=O)N/N=C/c3cc(Br)ccc3O)nnn2-c2nonc2N)CC1`, 75.4% (active); with `COc1ccc(-c2cn[nH]c2-c2ccc(OC)cc2)cc1`, 59.5% (active).
Still for that read-out and setting: with `Cc1cc(/C=C2/C(=O)NN(c3ccccc3)C2=O)c(C)n1-c1ccc(O)cc1` the figure was -13.6% (inactive); with `O=C(N/N=C/c1cc(Cl)ccc1O)C(=O)Nc1ccccc1OC(F)(F)C(F)F`, 29.3% (inactive); with `CN(C)CC(C(=O)c1ccccc1)c1ccccc1` (stereo not given), 38.8% (inactive).
Turning to `Nc1nccc(-c2ccc(-n3cnc4ccccc43)cc2)n1`, the inhibition is 56.7% (active).
As for `Cc1nc2ccc(NC(=O)c3ccc(Cl)c(S(=O)(=O)N(C)c4ccccc4)c3)cc2s1`, the inhibition was 19.2% (inactive).
Still for that read-out and setting: in the case of `CC(=O)NC(C)c1cc(Cl)c2cccnc2c1O` (stereo not given) it was 20.2% (inactive); in that of `COc1ccc(-c2csc(NC(=O)C3CCN(c4ncnc5sc(C)c(C)c45)CC3)n2)cc1OC`, 24.1% (inactive); in that of `O=C(N/N=C(\c1ccccc1)c1ccccn1)c1ccccc1Cl`, 35.8% (inactive).
The same measure, in the same setting: in the case of `Nc1nc(=O)n(C2CC(O)C(CO)O2)cc1F` (stereo not given) it was 58.5% (active); in that of `Nc1ncnc(NCc2ccccc2)c1[N+](=O)[O-]`, 38.8% (inactive); in that of `COc1ccc(C(C(=O)NC2CCCCC2)N(C(=O)CCl)c2ccc(C)cc2)cc1` (stereo not given), 71.8% (active).
In the case of `O=C(C=P(c1ccccc1)(c1ccccc1)c1ccccc1)c1ccccc1-c1ccccc1C(=O)C=P(c1ccccc1)(c1ccccc1)c1ccccc1`, the inhibition was 60.6% (active).
Still for that read-out and setting: in the case of `O=C(CCSc1nc2ccccc2s1)N/N=C/c1c(O)ccc2ccccc12` it was 20.2% (inactive).
Same read-out and setting: in the case of `CC(C)Cn1c(N)c(C(=O)CSc2ccc3c(c2)OCCO3)c(=O)n(C)c1=O` it was 35.5% (inactive); in that of `COc1ccc(-n2cc(-c3ccccc3)[n+]3c2CCCCC3)cc1`, 24.8% (inactive); in that of `COc1cccc2c1C(=N)c1c(O)c3c(c(O)c1C2=O)CC(O)(C(C)=O)CC3OC1CC(N)C(O)C(C)O1` (stereo not given), 41.9% (inactive).
Still for that read-out and setting: in the case of `Cn1c(C(=O)O)c(CC(=O)Nc2ccc3c(c2)OCCO3)c2ccccc21` it was 19.4% (inactive).
For the compound `Cc1cc(C)c2nc3nc(C)c(C)cc3c(N)c2c1`, the inhibition was 13.7% (inactive).
On the same count and under the same terms, in the case of `CCOc1cc(/C=C2\CN(C)C/C(=C\c3ccc(O)c(OCC)c3)C2=O)ccc1O` it was 56.2% (active).
Take `CC1(C)CCSC(/C=C/c2ccccc2)=N1`: the inhibition is 62.4% (active).
Still for that read-out and setting: with `Cc1cc(=O)[nH]c(Nc2cccc(Br)c2)n1` the figure was 22.7% (inactive).
Still for that read-out and setting: in the case of `CC(=O)NS(=O)(=O)c1ccc(NC(=O)/C=C/c2cn(-c3ccccc3)nc2-c2ccccc2)cc1` it was -12.7% (inactive); in that of `Cn1c(CC(=O)Nc2ccc(Cl)c(Cl)c2)nnc1SCC(=O)N1CCN(c2ccccc2)CC1`, 14.9% (inactive).
Regarding `O=C(N/N=C/c1ccccc1O)/C(=C/c1ccccc1)CCO`, the inhibition is 16.7% (inactive).
Still for that read-out and setting: with `COc1ccc(-c2c[n+]3c(n2-c2ccccc2)SCC3)cc1` the figure was 17.9% (inactive); with `Oc1ccc(-c2n[nH]c(=S)n2-c2ccc3c(c2)OCCO3)c(O)c1`, 50% (active).
Turning to `COCC(C)n1c(C)cc(C(=O)COC(=O)c2cc(=O)[nH]c3ccccc23)c1C` (stereo not given), the inhibition is 1.93% (inactive).
The same measure, in the same setting: with `NC(=O)N=Nc1c2[nH]c3ccccc3nc-2c2ccccc12` the figure was -8.03% (inactive).
Regarding `O=C(/C=C/c1ccc(OCCCF)cc1)Nc1ccnc(-c2cccnc2)n1`, the inhibition is 17.1% (inactive).
`O=C(c1ccncc1)N(Cc1cc2ccccc2[nH]c1=O)C1CCCCC1`: the inhibition was 40.7% (inactive).
The same measure, in the same setting: with `O=C1C(F)=CC(COC(c2ccccc2)(c2ccccc2)c2ccccc2)OC1n1cc(F)c(=O)[nH]c1=O` (stereo not given) the figure was 66% (active).

A further assay concerns transactivating tegument protein VP16 (Human herpesvirus 1), Gal4-VP16 luciferase reporter. Nature of the assay: repression of VP16-driven luciferase reporter – cell-based, luminescence, high throughput, counter-screen for SRC3 inhibitor project (AID 588794). As to conditions: mammalian cells, at 3.6 µM, active compounds read high.
As to `NC(=O)c1sc2nc3c(c(-c4ccco4)c2c1N)CCC3`, the inhibition was 8.75% (inactive).
On to `COc1ccc2c(c1OC)C(=O)N1c3ccccc3C(=O)N(c3ccccc3)C21` (stereo not given), for which the inhibition is 8.85% (inactive).
For the compound `CCOc1ccc(-n2c(C)c(C(C)=O)c3cc(O)ccc32)cc1`, the inhibition is 51.2% (active).
Consider `CC[n+]1ccccc1/C=C/c1ccc(N(C)C)cc1`, for which the inhibition is 47.5% (active).
Same read-out and setting: in the case of `CC1CCN(c2nc3ccc(C(=O)O)cc3s2)CC1` it was -7.13% (inactive); in that of `O=C(C1CCC(CNS(=O)(=O)c2cccs2)CC1)N1CCN(c2ccc(Cl)cc2)CC1` (stereo not given), 30.5% (active).
Still for that read-out and setting: in the case of `Cc1c2ccncc2cc2c1[nH]c1ccccc12` it was 33.5% (active); in that of `CC1CCN(Cc2c(C(=O)N/N=C/c3cc(Br)ccc3O)nnn2-c2nonc2N)CC1`, 83.5% (active); in that of `COc1ccc(-c2cn[nH]c2-c2ccc(OC)cc2)cc1`, 34.7% (active).
As to `Cc1cc(/C=C2/C(=O)NN(c3ccccc3)C2=O)c(C)n1-c1ccc(O)cc1`, the inhibition is -41.7% (inactive).
Take `O=C(N/N=C/c1cc(Cl)ccc1O)C(=O)Nc1ccccc1OC(F)(F)C(F)F`: the inhibition is 38.3% (active).
Regarding `CN(C)CC(C(=O)c1ccccc1)c1ccccc1` (stereo not given), the inhibition is 46.8% (active).
For `Nc1nccc(-c2ccc(-n3cnc4ccccc43)cc2)n1`, the inhibition was 27.4% (inactive).
Same read-out and setting: with `Cc1nc2ccc(NC(=O)c3ccc(Cl)c(S(=O)(=O)N(C)c4ccccc4)c3)cc2s1` the figure was 35.7% (active); with `CC(=O)NC(C)c1cc(Cl)c2cccnc2c1O` (stereo not given), 2.75% (inactive).
On the same count and under the same terms, in the case of `COc1ccc(-c2csc(NC(=O)C3CCN(c4ncnc5sc(C)c(C)c45)CC3)n2)cc1OC` it was 58.1% (active); in that of `O=C(N/N=C(\c1ccccc1)c1ccccn1)c1ccccc1Cl`, 22.1% (inactive).
For the compound `Nc1nc(=O)n(C2CC(O)C(CO)O2)cc1F` (stereo not given), the inhibition was 37.5% (active).
On the same count and under the same terms, with `Nc1ncnc(NCc2ccccc2)c1[N+](=O)[O-]` the figure was 26.7% (inactive); with `COc1ccc(C(C(=O)NC2CCCCC2)N(C(=O)CCl)c2ccc(C)cc2)cc1` (stereo not given), 52.9% (active).
Consider `O=C(C=P(c1ccccc1)(c1ccccc1)c1ccccc1)c1ccccc1-c1ccccc1C(=O)C=P(c1ccccc1)(c1ccccc1)c1ccccc1`, for which the inhibition is 83.9% (active).
Turning to `O=C(CCSc1nc2ccccc2s1)N/N=C/c1c(O)ccc2ccccc12`, the inhibition was 23.7% (inactive).
Take `CC(C)Cn1c(N)c(C(=O)CSc2ccc3c(c2)OCCO3)c(=O)n(C)c1=O`: the inhibition was 56.9% (active).
`COc1ccc(-n2cc(-c3ccccc3)[n+]3c2CCCCC3)cc1`: the inhibition is 22% (inactive).
Still for that read-out and setting: with `COc1cccc2c1C(=N)c1c(O)c3c(c(O)c1C2=O)CC(O)(C(C)=O)CC3OC1CC(N)C(O)C(C)O1` (stereo not given) the figure was -33.3% (inactive); with `Cn1c(C(=O)O)c(CC(=O)Nc2ccc3c(c2)OCCO3)c2ccccc21`, 3.77% (inactive); with `Cc1cc(C)c2nc3nc(C)c(C)cc3c(N)c2c1`, 49.7% (active).
Still for that read-out and setting: with `CCOc1cc(/C=C2\CN(C)C/C(=C\c3ccc(O)c(OCC)c3)C2=O)ccc1O` the figure was 60.4% (active); with `CC1(C)CCSC(/C=C/c2ccccc2)=N1`, 45.5% (active); with `Cc1cc(=O)[nH]c(Nc2cccc(Br)c2)n1`, 23.7% (inactive).
In the case of `CC(=O)NS(=O)(=O)c1ccc(NC(=O)/C=C/c2cn(-c3ccccc3)nc2-c2ccccc2)cc1`, the inhibition is 0.43% (inactive).
Consider `Cn1c(CC(=O)Nc2ccc(Cl)c(Cl)c2)nnc1SCC(=O)N1CCN(c2ccccc2)CC1`, for which the inhibition was 12.5% (inactive).
For the compound `O=C(N/N=C/c1ccccc1O)/C(=C/c1ccccc1)CCO`, the inhibition is 18.1% (inactive).
As for `COc1ccc(-c2c[n+]3c(n2-c2ccccc2)SCC3)cc1`, the inhibition is 14.3% (inactive).
As to `Oc1ccc(-c2n[nH]c(=S)n2-c2ccc3c(c2)OCCO3)c(O)c1`, the inhibition is 34% (active).
For `COCC(C)n1c(C)cc(C(=O)COC(=O)c2cc(=O)[nH]c3ccccc23)c1C` (stereo not given), the inhibition is -15.5% (inactive).
On the same count and under the same terms, with `NC(=O)N=Nc1c2[nH]c3ccccc3nc-2c2ccccc12` the figure was 45% (active); with `O=C(/C=C/c1ccc(OCCCF)cc1)Nc1ccnc(-c2cccnc2)n1`, 11.1% (inactive); with `O=C(c1ccncc1)N(Cc1cc2ccccc2[nH]c1=O)C1CCCCC1`, 23.2% (inactive).
The same measure, in the same setting: with `O=C1C(F)=CC(COC(c2ccccc2)(c2ccccc2)c2ccccc2)OC1n1cc(F)c(=O)[nH]c1=O` (stereo not given) the figure was 60.3% (active).
